High-throughput results deposited in PubChem BioAssay by Broad Institute.
Wnt act: Wnt/beta-catenin pathway activators, primary screen, cell-based, plate reader, single point | Wnt/beta-catenin reporter cell assay, activator | activation, % at 9.35 µM | 1.2% of 300,000 active | AID 743398, 2014; in the data active = activation above about 30%, passing the limit was not always enough; inconclusive = no clear call, values can overlap the other calls;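 note: 0% = neutral control wells and 100% = positive control wells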
HSF1 inhib: HSF1 inhibitors in luciferase reporter cells, primary screen, cell-based, NIH3T3, luminescence | NIH3T3-HGL HSE-luciferase, MG132-induced, luminescence 8 h; stronger effect = lower value | activity change, negative = inhibition, % at 7.5 µM (by protocol) | 0.77% of 300,000 active;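 active = more than half of replicate wells show activity change below -50%, luminescence cut by over half; inconclusive = some wells, but at most half, below -50%; inactive = no replicate well below -50%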;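 note: luciferase reports HSF-1 transcriptional activity via heat shock element; 0% = median of DMSO wells and -100% = zero luminescence signal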
MITF TRPM1 HTS: activators of MITF-driven TRPM1 promoter reporter, primary screen, cell-based, SK-MEL-5, luciferase, single point. 0.75% of 300,000 active. AID 588334, 2011. activation, % at 12.5 µM. SK-MEL-5 TRPM1-promoter luciferase, 24 h; % of positive control, neutral wells = 0;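 active = mean activation of at least 80% with every replicate also reaching 80%; inconclusive = mean reaches 80% but some replicate falls short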;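 note: 0% = neutral control wells and 100% = parthenolide positive control wells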
esBAF inh: Bmi1 luciferase reporter increase in mESCs, primary screen, esBAF inhibitor project, mouse ES cells, Bmi1 luciferase knock-in, single point | 2% of 350,000 active | reporter increase, % at 12.5 µM | 24 h; 100% = twice the neutral-well signal; in the data active = activation above about 40%; inconclusive = no clear call, values can overlap the other calls;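 note: 0% = median of the plate's neutral control wells and 100% = double that signal; a rise in the Bmi1 reporter signal indicates esBAF inhibition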
HSF-1 act: HSF-1 activators, primary screen, NIH3T3-HGL cells, MG132 stress, luminescence, single point | 1.7% of 300,000 active | AID 504408, 2011 | NIH3T3-HGL HSF-1 luciferase reporter, 8 h; 100% = twice DMSO control signal | activation, % at 9 µM;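 active = mean replicate activation of at least 50% with a set share of replicates each reaching 50%; inconclusive = only one of those two conditions met; inactive = mean below 50% and too few replicates reaching it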;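 note: 0% = median of the neutral control wells and 100% = twice that signal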
* = called active by the depositor; ? = inconclusive; . = no result given. Hits are enriched below; roughly 3.9% of the tested compounds scored in any of these assays.

SMILES	Wnt act	HSF1 inhib	MITF TRPM1 HTS	esBAF inh	HSF-1 act
CO[C@@H]1CN(C)C(=O)c2cc(NC(=O)Nc3ccccc3)ccc2OC[C@H](C)N(CC2CC2)C[C@@H]1C	.	.	.	21.2	.
O=C(NC(=S)Nc1cccc([N+](=O)[O-])c1)c1ccccc1	32.2*	-3.2	.	.	1.2
O=C(c1ccc2c(c1)OCO2)N1C[C@@H]2[C@H](c3ccccc31)[C@@H](CO)N2Cc1ccc2c(c1)OCO2	.	.	.	-2.1	.
O=C(CSc1nnc(-c2cccc(F)c2)o1)N1CCCC1	12.3	5.9	44.9	44.0*	22.9
C[C@@H]1CN([C@H](C)CO)S(=O)(=O)c2ccc(C#Cc3ccncc3)cc2O[C@@H]1CN(C)C	.	.	.	10.2	.
O=C(Nc1nc(-c2ccccc2)ns1)c1cccs1	19.5	42.3	42.7	44.2*	37.0
CCS(=O)(=O)NCC[C@H]1CC[C@H](NC(=O)Nc2cc(Cl)cc(Cl)c2)[C@@H](CO)O1	.	.	.	-4.1	.
Cc1ccc(N/N=C(\C#N)C(=O)c2ccsc2)cc1	6.0	-7.0	0.8	.	2.8
O=C(O)c1ccc(-c2noc(-c3ccccc3F)n2)cc1	15.8	-7.5	4.6	-14.6	0.5
COc1ccc(-c2cc3nc4n(c(=O)c3s2)CCC4)cc1	-6.1	-5.5	-53.4	-67.5	13.8
CCCC(=O)c1cc2ccccc2oc1=O	.	-0.6	9.4	1.3	1.2
CC(=O)c1ccc(NC(=O)COC(=O)C2CC3C=CC2C3)cc1 (stereo unspecified)	43.0*	.	56.1	16.8	.
CC(=O)Nc1ccc2c(c1)C(=O)N(C)[C@@H]1CC[C@H](CC(=O)NCCCN3CCOCC3)O[C@H]1CO2	.	.	.	-5.7	.
C[C@@H]1CCCCO[C@@H](CN(C)C(=O)Nc2ccc(F)cc2)[C@H](C)CN([C@@H](C)CO)C(=O)c2cc(NC(=O)Nc3ccc(F)cc3)ccc2O1	.	.	.	2.4	.
COc1ccc(C2=CC(=O)CC(C)(C)C2)cc1	3.0	.	20.8	1.9	.
Clc1ccccc1CSc1nnc(-c2ccncc2)o1	.	8.8	.	49.3*	?
O=C1/C(=C\c2ccccc2)CCc2c1[nH]c1ccccc21	39.0*	59.0	52.4	33.7	108.7*
O=C(O)CSc1cc(NS(=O)(=O)c2ccc(Br)cc2)c2ccccc2c1O	9.1	59.4	-46.3	3.0	114.0*
Cc1ccc(N=Cc2ccc[nH]2)c(O)c1	.	-75.7*	16.5	29.8	-78.2
CCC(C)C(=O)N1CCCC(c2nc(-c3cccs3)no2)C1 (stereo unspecified)	?	1.9	?	52.7*	8.6
Cn1c(=O)c([N+](=O)[O-])c(Cl)c2ccccc21	-1.0	-72.8*	-94.5	-0.8	-74.2
CCOC(=O)C(CCC(C)=O)C(=O)c1ccccc1 (stereo unspecified)	-0.7	-1.1	-3.2	-3.2	15.0
COc1ccc(CNC(=O)Nc2ccc(C)cc2)cc1	-1.8	5.2	46.3	54.8*	5.7
CCCCCc1ccc(-c2cn(Cc3ccc(C)cc3)nn2)cc1	6.0	10.1	13.2	18.4	10.1
O=S(=O)(Nc1ncccn1)c1ccc(NC(=S)Nc2ccc(Cl)cc2)cc1	5.6	20.2	6.4	12.2	55.7*
SMILES	Wnt act	HSF1 inhib	MITF TRPM1 HTS	esBAF inh	HSF-1 act
O=c1[nH]c(C2CCN(S(=O)(=O)c3cccc([N+](=O)[O-])c3)CC2)nc2c1nnn2Cc1ccccc1	-2.8	26.7	-3.2	-2.3	60.9*
COc1cccc(-c2nc3ccccc3s2)c1O	?	39.3	18.2	-3.8	90.4*
Cc1nc2ccccn2c1C(=O)N/N=C/c1ccc2c(c1)OCO2	0.3	17.6	87.5*	.	29.7
COc1cccc(C(=O)Nc2ccc3c(c2)OC[C@@H](C)N(C)C[C@@H](C)[C@H](OC)CN(C)C3=O)c1	.	.	.	-3.2	.
COc1ccc(C=CC(=O)c2ccc([N+](=O)[O-])cc2)cc1	-1.4	.	-4.1	0.2	.
Cc1cccc(N(C)S(=O)(=O)c2nnc(NC(=O)c3ccco3)s2)c1	-2.3	4.1	4.9	-5.1	4.0
COC(=O)C[C@@H]1C=C[C@H](NS(=O)(=O)c2ccc(OC)cc2)[C@@H](CO)O1	.	.	.	0.0	.
Cc1cc(C)nc(NC(=O)/C=C/c2cccs2)c1	16.1	21.1	74.7	81.0*	19.8
COc1ccc(-c2cc([C@H]3[C@H]4C=CC[C@@H](C)[C@@H]4C(=O)N3Cc3ccccc3)ccc2F)cc1OC	12.3	12.1	52.7	48.2*	16.1
